The antibiotic and cytotoxicity screens of Wong et al. (2023)
In all, about 39,000 compounds went through this assay and about 3,300 (8.5%) were called active. Only a selection was taken, and actives are over-represented in it overall.

tested on: HepG2; test: cytotoxicity call (relative viability < 0.9); settings: 10 µM

SMILES | cytotoxicity call
C[C@@H]1CN([C@@H](C)CO)S(=O)(=O)c2ccc(C#CC(C)(C)O)cc2O[C@H]1CN(C)Cc1ccncc1 | inactive
C[C@@H]1CN([C@H](C)CO)C(=O)c2cc(NC(=O)Cn3cnnn3)ccc2O[C@H]1CN(C)Cc1ccc(Cl)c(Cl)c1 | inactive
O=c1nc(N2CCc3ccccc3C2)cn[nH]1 | inactive
C[C@@H]1CN([C@@H](C)CO)C(=O)c2cc(NS(=O)(=O)c3ccc(Cl)cc3)ccc2O[C@H]1CN(C)Cc1ccc(-c2ccccc2)cc1 | inactive
COc1ccc(S(=O)(=O)N(C)C[C@H]2OCCCC[C@H](C)Oc3ccc(NC(=O)Nc4cccc5ccccc45)cc3C(=O)N([C@@H](C)CO)C[C@H]2C)cc1 | inactive
O=C(C[C@H]1CC[C@@H]2NC[C@@H](O)COC[C@H]2O1)NCCN1CCCCC1 | inactive
C[C@H]1CN([C@@H](C)CO)C(=O)c2cc(NC(=O)CCN3CCOCC3)ccc2O[C@H]1CN(C)Cc1ccc(C(=O)O)cc1 | inactive
C=CCNC(=O)C(=O)NC[C@H]1OCCCN1S(=O)(=O)c1ccccc1 | inactive
CN1CCN(C(=O)CC#N)CC1 | inactive
CCS(=O)(=O)Nc1ccc2c(c1)C(=O)N(C)[C@@H]1CC[C@H](CC(=O)NCc3ccccc3F)O[C@@H]1CO2 | inactive
O=[N+]([O-])c1ccc2nc(CO)[nH]c2c1 | inactive
C[C@@H]1CCCCO[C@@H](CN(C)C(=O)Nc2ccccc2)[C@H](C)CN([C@H](C)CO)C(=O)c2cc(NS(=O)(=O)c3ccc(F)cc3)ccc2O1 | active
C[C@@H]1CN([C@H](C)CO)C(=O)Cc2cc(NC(=O)Nc3ccc(C(F)(F)F)cc3)ccc2O[C@H]1CN(C)CC1CCCCC1 | active
COCCOC(=O)N1C(=O)[C@@]2(c3ccccc31)[C@H](C(=O)Nc1nc3ccccc3s1)[C@H]1C(=O)O[C@H](c3ccccc3)[C@H](c3ccccc3)N1[C@@H]2c1ccccc1OCCO | inactive
COc1cccc(S(=O)(=O)Nc2ccc3c(c2)[C@@H]2C[C@@H](CC(=O)NCc4ccccc4F)O[C@H](CO)[C@@H]2O3)c1 | inactive
C[C@@H]1CCCCO[C@H](CN(C)C(=O)c2ccccc2)[C@H](C)CN([C@@H](C)CO)C(=O)c2cc(NC(=O)Nc3cccc4ccccc34)ccc2O1 | inactive
C[C@@H]1CN([C@H](C)CO)C(=O)c2cccc(NS(=O)(=O)c3cccs3)c2O[C@@H]1CN(C)Cc1ccc(-c2ccccc2)cc1 | inactive
COc1ccc(NC(=O)Nc2ccc3c(c2)C(=O)N([C@@H](C)CO)C[C@@H](C)[C@H](CN(C)S(=O)(=O)c2ccc(C)cc2)OCCCC[C@H](C)O3)cc1 | inactive
Cc1ccc(S[C@]2(C(=O)NCCN3CCOCC3)CC(=O)N(Cc3cc(C(F)(F)F)cc(C(F)(F)F)c3)[C@@H]2c2ccc(CO)cc2I)cc1 | inactive
CC(C)(Sc1cc(C(C)(C)C)c(O)c(C(C)(C)C)c1)Sc1cc(C(C)(C)C)c(O)c(C(C)(C)C)c1 | inactive
CC(C)NC(=O)N(C)C[C@@H]1OCCCC[C@@H](C)Oc2ccc(NC(=O)Nc3cccc4ccccc34)cc2C(=O)N([C@H](C)CO)C[C@@H]1C | inactive
CC[C@H](C)[C@H](N)C1=N[C@H](C(=O)N[C@@H](CC(C)C)C(=O)N[C@H](CCC(=O)O)C(=O)N[C@H](C(=O)N[C@H]2CCCCNC(=O)[C@H](CC(N)=O)NC(=O)[C@@H](CC(=O)O)NC(=O)[C@H](Cc3cnc[nH]3)NC(=O)[C@@H](Cc3ccccc3)NC(=O)[C@H]([C@@H](C)CC)NC(=O)[C@@H](CCCN)NC2=O)[C@@H](C)CC)CS1 | inactive
CO[C@@H]1CN(C)C(=O)c2cc(NC(=O)C3CCOCC3)ccc2OC[C@H](C)N(Cc2cccnc2)C[C@H]1C | inactive

SMILES | cytotoxicity call
O=C(OC[C@H]1O[C@@H](OC(=O)c2cc(O)c(O)c(O)c2)[C@H](O)[C@@H](OC(=O)c2cc(O)c(O)c(O)c2)[C@@H]1O)c1cc(O)c(O)c(O)c1 | active
C#CCOc1ccc(-c2c(C(=O)NC3CCCCC3)oc(OC)c2S(=O)(=O)c2ccc(Cl)cc2)cc1 | active
C[C@H](CO)N1C[C@H](C)[C@H](CN(C)Cc2ccc(Oc3ccccc3)cc2)Oc2c(NC(=O)C3CCCCC3)cccc2C1=O | inactive
COc1ccc(S(=O)(=O)Nc2ccc3c(c2)C(=O)N([C@@H](C)CO)C[C@H](C)[C@H](CN(C)C(=O)Nc2cccc4ccccc24)OCCCC[C@H](C)O3)cc1 | active
O=C(/C=C/c1cccc(-c2cn(-c3cccc(C(=O)N4CCC5(CC4)C(=O)NCN5c4ccccc4)c3)nn2)c1)NO | inactive
COc1ccc(NC(=O)N(C)C[C@H]2OCCCC[C@H](C)Oc3ccc(NC(=O)Nc4ccccc4)cc3C(=O)N([C@@H](C)CO)C[C@H]2C)cc1 | inactive
C[C@@H]1CCCCO[C@@H](CN(C)C(=O)Nc2cccc3ccccc23)[C@@H](C)CN([C@@H](C)CO)C(=O)c2cc(NC(=O)C3CCCCC3)ccc2O1 | inactive
COc1ccc(S(=O)(=O)N(C)C[C@@H]2Oc3ccc(NS(=O)(=O)c4ccccc4)cc3C(=O)N([C@H](C)CO)C[C@H]2C)cc1 | inactive
CO[C@H](CN(C)S(=O)(=O)c1cn(C)cn1)[C@H](C)CN(C(=O)Nc1ccc(C(F)(F)F)cc1)[C@@H](C)CO | inactive
C[C@H]1CN([C@@H](C)CO)C(=O)c2c(c3ccccc3n2C)-c2ccccc2CO[C@@H]1CN(C)Cc1ccccc1C(F)(F)F | inactive
CN(C)CCc1cc(Br)c(OCCCNC(=O)/C=C/c2cc(Br)c(OCCN3CCCCC3)c(Br)c2)c(Br)c1 | active
OC[C@H]1O[C@H](C#Cc2ccccc2)C=C[C@@H]1O | inactive
COc1ccccc1CNC(=O)C[C@H]1C[C@H]2c3cc(NS(=O)(=O)c4ccc(F)cc4)ccc3O[C@H]2[C@@H](CO)O1 | inactive
C[C@@H]1CCCCO[C@@H](CN(C)Cc2ccc(C(F)(F)F)cc2)[C@@H](C)CN([C@@H](C)CO)C(=O)c2cc(NC(=O)C3CCCCC3)ccc2O1 | inactive
C[C@H]1CN([C@@H](C)CO)C(=O)Cc2cc(NS(=O)(=O)c3ccc(Cl)cc3)ccc2O[C@H]1CN(C)Cc1ccc(C(F)(F)F)cc1 | active
C[C@@H]1CN([C@@H](C)CO)C(=O)c2cccc(NC(=O)CCCCCC(=O)Nc3ccccc3N)c2O[C@@H]1CN(C)S(=O)(=O)c1cn(C)cn1 | inactive
C[C@@H]1CN([C@H](C)CO)C(=O)c2c(c3ccccc3n2C)-c2ccccc2CO[C@@H]1CN(C)CC1CCCCC1 | inactive
C[C@@H]1CN([C@H](C)CO)C(=O)Cc2cc(NC(=O)c3ccncc3)ccc2O[C@@H]1CN(C)Cc1ccc2c(c1)OCO2 | inactive
C[C@H](CO)N1C[C@H](C)[C@@H](CN(C)C(=O)Nc2ccc(C(F)(F)F)cc2)OCCCC[C@H](C)Oc2ccc(NS(=O)(=O)c3ccc(F)cc3)cc2C1=O | inactive
C[C@@H]1CCCCO[C@H](CN(C)C(=O)Nc2ccccc2)[C@H](C)CN([C@H](C)CO)C(=O)c2cc(NC(=O)Nc3ccc(C(F)(F)F)cc3)ccc2O1 | active
Cn1cc(-c2[nH]c3cc(NC(=O)[C@H](N)C4CCCCC4)cc4c3c2C=NNC4=O)cn1 | active
Cc1ccc(=O)[nH]n1 | inactive
C[C@H](CO)N1C[C@H](C)[C@H](CN(C)C(=O)Nc2ccc(C(F)(F)F)cc2)Oc2ccc(NC(=O)Nc3ccc(C(F)(F)F)cc3)cc2CC1=O | active

SMILES | cytotoxicity call
C[C@H]1CN([C@@H](C)CO)C(=O)c2cc(NC(=O)CCN3CCOCC3)ccc2O[C@@H]1CN(C)CC1CCCCC1 | inactive
C[C@@H]1CN([C@@H](C)CO)C(=O)Cc2cc(NC(=O)NC3CCCCC3)ccc2O[C@H]1CN(C)S(C)(=O)=O | active
Cc1cn2c(=O)c(C(=O)O)cnc2s1 | inactive
Cc1noc(C)c1S(=O)(=O)Nc1cccc2c1O[C@@H](CN(C)S(=O)(=O)c1ccc(Cl)cc1)[C@@H](C)CN([C@@H](C)CO)C2=O | inactive
Cc1noc(C)c1S(=O)(=O)Nc1ccc2c(c1)CC(=O)N([C@@H](C)CO)C[C@@H](C)[C@H](CN(C)Cc1ccc(Oc3ccccc3)cc1)O2 | inactive
C[C@H]1CN([C@@H](C)CO)S(=O)(=O)c2ccc(C#Cc3cccc(F)c3)cc2O[C@@H]1CN(C)S(=O)(=O)c1ccccc1F | inactive
Cc1cccnc1[C@@H](NC(=O)C1CCN(CCOc2ccc(Cl)cc2Cl)CC1)c1ccc(Cl)cc1 | inactive
CO[C@H]1CN(C)C(=O)c2cc(NC(=O)Nc3ccccc3)ccc2OC[C@@H](C)N(C(=O)CN(C)C)C[C@@H]1C | inactive
Cc1ccc(C(=O)c2ccc(Oc3ccccc3)cc2)cc1 | inactive
C[C@@H]1CCCCO[C@@H](CN(C)C(=O)Cc2ccccc2)[C@H](C)CN([C@@H](C)CO)C(=O)c2cc(NC(=O)Nc3ccc(C(F)(F)F)cc3)ccc2O1 | inactive
Cc1noc(C)c1NC(=O)Nc1ccc2c(c1)C(=O)N([C@H](C)CO)C[C@@H](C)[C@@H](CN(C)C(=O)Nc1ccc(C(F)(F)F)cc1)O2 | inactive
O=C(C[C@H]1C[C@H]2c3cc(NS(=O)(=O)c4ccc(F)cc4)ccc3O[C@H]2[C@H](CO)O1)NCc1ccc(Oc2ccccc2)cc1 | active
CC(C)(O/N=C(\C(=O)N[C@@H]1C(=O)N2C(C(=O)O)=C(C[N+]3(CCNC(=O)c4ccc(O)c(O)c4Cl)CCCC3)CS[C@H]12)c1csc(N)n1)C(=O)O | inactive
C[C@@H]1CCCCO[C@H](CN(C)C(=O)Nc2cccc3ccccc23)[C@@H](C)CN([C@H](C)CO)C(=O)c2cc(NS(=O)(=O)c3ccc(F)cc3)ccc2O1 | active
COc1ccc(S(=O)(=O)N(C)C[C@@H]2Oc3ccc(NC(=O)NC(C)C)cc3CC(=O)N([C@H](C)CO)C[C@@H]2C)cc1 | inactive
COc1ccc2c(-c3ccc(Cl)cc3)c(C)oc2c1 | active
Cc1noc(C)c1NC(=O)N(C)C[C@H]1Oc2ncc(C#CCN(C)C)cc2C(=O)N([C@@H](C)CO)C[C@H]1C | inactive
C[C@@H]1CCCCO[C@@H](CN(C)S(=O)(=O)c2ccccc2)[C@H](C)CN([C@@H](C)CO)C(=O)c2cc(NC(=O)C3CCCCC3)ccc2O1 | inactive
C[C@@H]1CN([C@@H](C)CO)C(=O)Cc2cc(NC(=O)Cc3cn(C)c4ccccc34)ccc2O[C@H]1CN(C)C(=O)Nc1ccc(C(F)(F)F)cc1 | inactive
C[C@@H]1CCCCO[C@H](CN(C)S(=O)(=O)c2ccc(Cl)cc2)[C@H](C)CN([C@@H](C)CO)C(=O)c2cc(NS(=O)(=O)c3ccccc3)ccc2O1 | inactive
C[C@@H]1CN([C@@H](C)CO)S(=O)(=O)c2ccc(C#CC(C)(C)O)cc2O[C@H]1CN(C)C(=O)C1CCCCC1 | inactive
O=C(NC1CCCCC1)[C@@H]1C(c2ccc(Cl)cc2)=C(S(=O)(=O)c2ccccc2)C(=O)N1Cc1ccc(-c2ccccc2)cc1 | inactive
